Source: PubChem BioAssay (NCI)
Values joined by “and” are separate entries in the source; they are usually repeats but may differ in a detail not shown here. Identical values can stand only once. The panel holds about 83,000 compounds, 20% with a hit somewhere; the sample as a whole holds those more often.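 Growth was measured after 48 h exposure to one concentration of compound in 96-well plates. Values under 10 count as active.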 Some structures have more than one record in an assay (separate samples or runs), and their calls can disagree. Active and inactive are the calls of the source. Where a SMILES comes first, the peptide text is derived from it. [ ]: non-standard residue; d: D form. ξ: configuration not given here. ξV = CC(C)C(N)C(=O)O

Columns and labels:
Test in all cases: NCI-60 one-dose screen, 48 h (100 = growth as untreated, 0 = no growth, -100 = all killed)
[1] = system: NCI-H23 lung; settings: 10 µM
[2] = system: NCI-H226 lung; settings: 10 µM
[3] = system: NCI-H322M lung; settings: 10 µM
[4] = system: HOP-62 NSCLC; settings: 10 µM
[5] = system: NCI-H460 lung; settings: 10 µM
[6] = system: HOP-92 NSCLC; settings: 10 µM
[7] = system: NCI-H522 lung; settings: 10 µM unless noted
[8] = system: A549/ATCC NSCLC; settings: 10 µM
[9] = system: 786-0 renal; settings: 10 µM
[10] = system: COLO 205 colon; settings: 10 µM

| Compound | growth [1] | growth [2] | growth [3] | growth [4] | growth [5] | growth [6] | growth [7] | growth [8] | growth [9] | growth [10] |
| --- | --- | --- | --- | --- | --- | --- | --- | --- | --- | --- |
| CC(=O)OCC(OC(C)=O)C(OC(C)=O)C(OC(C)=O)C(OC(C)=O)C(/C=N/Nc1ccccc1)=N/Nc1ccccc1 (stereo not drawn) | 79.9% (inactive) | 72.7% (inactive) | 65% (inactive) | 66.8% (inactive) | 65.2% (inactive) | 79.5% (inactive) | 40.6% (inactive) | 60.9% (inactive) | 63.6% (inactive) | 97.1% (inactive) |
| COC(=O)C1=COC(C)C2C[n+]3ccc4c([nH]c5ccccc54)c3CC12 (stereo not drawn) | 103% (inactive) and 88.6% (inactive) | 87.1% (inactive) and 71.2% (inactive) | 107% (inactive) and 95.9% (inactive) | 94.7% (inactive) and 88.3% (inactive) | 113% (inactive) and 95.1% (inactive) | 92.2% (inactive) and 75.9% (inactive) | 99.2% (inactive) and 76.1% (inactive) | 103% (inactive) and 76.7% (inactive) | 102% (inactive) and 107% (inactive) | 106% (inactive) and 99.7% (inactive) |
| NC(=O)SCC(=O)NNc1ccccc1 | 112% (inactive) | 93.1% (inactive) | 94.8% (inactive) | 93.8% (inactive) | 98.8% (inactive) | 92.2% (inactive) | 85.2% (inactive) | 85.3% (inactive) | 108% (inactive) | 100% (inactive) |
| CCCCCC(C)c1ccc(O)c(C)c1 (stereo not drawn) | 104% (inactive) | 96% (inactive) | 99.3% (inactive) | 98.4% (inactive) | 107% (inactive) | 98% (inactive) | 88.2% (inactive) | 113% (inactive) | 93.6% (inactive) | 111% (inactive) |
| CCCC1CCC(=C2C(=O)CCC2=O)O1 (stereo not drawn) | 102% (inactive) and 98.7% (inactive) | 102% (inactive) and 108% (inactive) |  | 90.6% (inactive) and 101% (inactive) | 101% (inactive) and 113% (inactive) | 103% (inactive) | 121% (inactive) and 83.9% (inactive) | 110% (inactive) and 97.5% (inactive) | 105% (inactive) and 92.9% (inactive) | 100% (inactive) and 99.2% (inactive) |
| COc1ccc(CC(=O)c2ccc(O)cc2O)cc1 | 104% (inactive) | 133% (inactive) |  | 88.4% (inactive) | 115% (inactive) | 94.4% (inactive) | 4.52% (active) | 109% (inactive) | 96.5% (inactive) | 207% (inactive) |
| Cc1cc(NS(=O)(=O)c2ccc(N=Nc3cc(N=Nc4ccc(S(=O)(=O)Nc5cc(C)nc(C)n5)cc4)c4c(NC(=O)C(Cl)Cl)cccc4c3OC(=O)C(Cl)Cl)cc2)nc(C)n1 (tested in a mixture with another compound) | 107% (inactive) | 94.6% (inactive) and 96.1% (inactive) |  | 102% (inactive) and 103% (inactive) | 109% (inactive) and 103% (inactive) | 99% (inactive) and 120% (inactive) | 86.1% (inactive) and 3.96% (active) | 98.9% (inactive) and 95.2% (inactive) | 111% (inactive) and 115% (inactive) | 109% (inactive) and 113% (inactive) |
| N=S(c1ccccc1[N+](=O)[O-])c1ccccc1[N+](=O)[O-] | 83.9% (inactive) | 52.7% (inactive) |  | 124% (inactive) | 104% (inactive) | -1.88% (active) | -77.5% (active) | 90.3% (inactive) | 39.7% (inactive) | 2.39% (active) |
| CC(C)C(NC(=O)CN)C(=O)O (stereo not drawn) (H-Gly-[ξV]-OH) | 101% (inactive) and 106% (inactive) | 102% (inactive) and 100% (inactive) |  | 106% (inactive) and 98% (inactive) | 113% (inactive) and 103% (inactive) | 102% (inactive) | 95.9% (inactive) and 89.7% (inactive) | 95% (inactive) and 99.2% (inactive) | 95.1% (inactive) and 106% (inactive) | 117% (inactive) and 113% (inactive) |
| Nc1nc(=S)c2ncn(C3OC(CO)C(O)C3O)c2[nH]1 (stereo not drawn) | 102% (inactive) and 25.8% (inactive) | 113% (inactive) and 35.5% (inactive) |  | 106% (inactive) and 35.4% (inactive) | 120% (inactive) and 9.3% (active) | 29.5% (inactive) | 96.7% (inactive) and -12% (active) | 92.9% (inactive) and 27.9% (inactive) | 103% (inactive) and 22.2% (inactive) | 155% (inactive) and 12.4% (inactive) |
| Clc1ccc(/C=C/c2ccccn2)c(Cl)c1 | 93.7% (inactive) | 97.1% (inactive) |  | 96.2% (inactive) | 95.2% (inactive) | 84% (inactive) | 81.2% (inactive) | 90% (inactive) | 105% (inactive) | 94.7% (inactive) |
| CC1=CC(C)=Nc2ccc(Cl)cc2N1 | 94.1% (inactive) | 97.6% (inactive) |  | 105% (inactive) | 101% (inactive) | 96.9% (inactive) | 103% (inactive) | 114% (inactive) | 106% (inactive) | 106% (inactive) |
| CCC(C)(C)c1cc(O)c(C(C)(C)CC)cc1O | 38.5% (inactive) | 41.8% (inactive) |  | 54.8% (inactive) | 21.2% (inactive) | -7.38% (active) |  | 49.9% (inactive) |  | 40.7% (inactive) |
| O=C(C(=Cc1ccccc1)C(=O)c1ccccc1)c1ccccc1 | 66.7% (inactive) and 95.2% (inactive) | 68.4% (inactive) and 97.7% (inactive) |  | 102% (inactive) | 33.3% (inactive) and 96.3% (inactive) | 65.7% (inactive) and 84.3% (inactive) | 75.2% (inactive) and 68.9% (inactive) | 81.6% (inactive) and 83.1% (inactive) | 73.5% (inactive) and 97.3% (inactive) | 124% (inactive) |
| C[n+]1c2cc(N)ccc2cc2ccc(N)cc21 |  | -14.9% (active) [middle of 4 runs] |  |  |  | 43.9% (inactive) and 8.02% (active) and -29.2% (active) |  |  |  |  |
| O=C(Nc1ccc(C(=O)O)c(O)c1)c1ccccc1 | 104% (inactive) and 97.9% (inactive) | 101% (inactive) |  | 95.3% (inactive) and 91.7% (inactive) | 109% (inactive) | 81.4% (inactive) and 103% (inactive) | 93.3% (inactive) and 89.8% (inactive) | 101% (inactive) and 95.6% (inactive) | 109% (inactive) and 97% (inactive) | 102% (inactive) and 130% (inactive) |
| CSC1SCC2C(=O)N(C)C(C(C)C)C(=O)OCC(NC(=O)c3cnc4ccccc4n3)C(=O)NC(C)C(=O)N(C)C1C(=O)N(C)C(C(C)C)C(=O)OCC(NC(=O)c1cnc3ccccc3n1)C(=O)NC(C)C(=O)N2C (stereo not drawn) | -28.2% (active) | -5.57% (active) |  | -12.4% (active) | 4.33% (active) | -20.3% (active) | -16.1% (active) | -15.2% (active) | -10.6% (active) | -45.3% (active) |
| OCC(O)C(O)C(O)C(/C=N/Nc1ccccc1)=N/Nc1ccccc1 (stereo not drawn) | 93.1% (inactive) | 91.4% (inactive) |  | 70.2% (inactive) | 89.9% (inactive) | 75.1% (inactive) | 55.5% (inactive) | 87.3% (inactive) | 107% (inactive) | 96.5% (inactive) |
| CCCCCCCCCCCCSC(=NC)NC | 35.4% (inactive) and 54.9% (inactive) | 66.3% (inactive) and 79.1% (inactive) |  | 76.3% (inactive) and 87.2% (inactive) | 4.19% (active) and 42.7% (inactive) | -1.15% (active) and 36% (inactive) | 57.7% (inactive) and 85% (inactive) | 64.4% (inactive) and 87.7% (inactive) | -23.8% (active) and 62.9% (inactive) | -85.4% (active) and -86.3% (active) |
| NNc1c2ccccc2nc2ccccc12 | 47.4% (inactive) | 48.5% (inactive) |  | 64.6% (inactive) | 10% (inactive) | 88.1% (inactive) | 33.2% (inactive) | 23.6% (inactive) | 34.2% (inactive) | 67.6% (inactive) |
| CN1CCN(CCCN2c3ccccc3Sc3ccc(C(F)(F)F)cc32)CC1 | 69.9% (inactive) | 101% (inactive) |  | 61.8% (inactive) | 33.6% (inactive) |  | 73% (inactive) | 59.4% (inactive) | 37.2% (inactive) | -79% (active) |
| O=C1C=CC(=CC=C2C=CN(CCCCCCCCCCCO)C=C2)C=C1 | 20% (inactive) | 59.6% (inactive) |  | 44.5% (inactive) | 17.5% (inactive) | 24% (inactive) | 18.2% (inactive) | 46.3% (inactive) | 67.2% (inactive) | -42.6% (active) |
| CCCCCCCCCCCC[N+](C)(C)Cc1ccccc1 | 23.8% (inactive) | 55% (inactive) |  | 28% (inactive) | 71.9% (inactive) |  | -4.63% (active) | 70.9% (inactive) | 28.1% (inactive) | 15.7% (inactive) |
| CC(C)(C)CC(C)(C)c1ccc(OCCO)cc1 | 106% (inactive) | 105% (inactive) |  | 110% (inactive) | 117% (inactive) |  |  | 96.4% (inactive) | 109% (inactive) | 110% (inactive) |
| O=C1NC(=O)c2cc([N+](=O)[O-])ccc21 | 105% (inactive) | 97.7% (inactive) |  | 101% (inactive) | 105% (inactive) | 82.3% (inactive) | 102% (inactive) | 107% (inactive) | 112% (inactive) | 111% (inactive) |
| Cc1cc(O)c(C(C)C)cc1Cl | 106% (inactive) | 96.7% (inactive) |  | 95.7% (inactive) | 99.1% (inactive) | 99.9% (inactive) | 101% (inactive) |  | 101% (inactive) | 107% (inactive) |
| Nc1ccc2cc3ccc(N)cc3nc2c1 | 101% (inactive) and 3.42% (active) | 87% (inactive) and -2.76% (active) |  | 6.72% (active) | 102% (inactive) and 0.17% (active) | 96.7% (inactive) and -1.28% (active) | -50.9% (active) | 84.3% (inactive) and 2.08% (active) | 113% (inactive) and 43.8% (inactive) | 109% (inactive) and -39.2% (active) |
